PubChem BioAssay AID2284423 (EPA ToxCast)
Inconclusive results are not listed. Active and inactive are the calls of the source. How the source made its calls: active means hit-call score of the fitted dose curve at least 0.9, where 1 is the maximum; inconclusive means response in the unintended direction; inactive means score below 0.9.

Test system: SRY-box transcription factor 17 (SOX17) Protein Expression, SOX17 (gene 64321)
Experiment: CCTE_Deisenroth_DEVTOX-GLR_Ecto_SOX17: CCTE's DevTox GLR-Ecto Assay Evaluation of SRY-box transcription factor 17 (SOX17) Protein Expression, Deisenroth Lab
Experimental: CCTE_Deisenroth_DEVTOX-GLR_Ecto assay is a cell-based, multiplex-readout assay that uses RUES2-GLR, a human pluripotent cell line, with measurements taken at 48 hours after chemical dosing in a 384-well microplateCCTE_Deisenroth_DEVTOX-GLR_Ecto_SOX17 is 1 of 4 assay components calculated from the CCTE_Deisenroth_DEVTOX-GLR_Ecto assay and it measures an the percentage of cells in an endoderm state. Using a type of inducible fluorescent protein reporter, gain-of-signal activity can be used to understand changes in gene expression with fluorescent microscopy. The percentage of SOX17+ cells are determined by calculating the number of SOX17+ cells divided by the cell count. To generalize the intended target to other relatable targets, this assay component is annotated to the transcription factor intended target family, where the subfamily is SRY-related HMG-box.Data from the assay component CCTE_Deisenroth_DEVTOX-GLR_Ecto_SOX17 was analyzed as 1 assay endpoint. The endpoint is the percent SOX17+ cell population minus the 0.2% DMSO control in the CCTE_Deisenroth_DEVTOX-GLR_Ecto assay. This assay endpoint can be referred to as a secondary readout since this assay has produced multiple assay endpoints where this one serves as a measure of endoderm differentiation.
All assay protocols are aligned to the DevTox GLR-Endo assay workflow. Cells are seeded into 384-well microplates for 24 hours prior to initiating differentiation in defined media for a total duration of 48 hours. A total of two chemical exposures are administered in 24-hour intervals during the 48-hour differentiation period. At the assay termination point, cells are fixed and stained with a fluorescent dye demarcating the nucleus. High-content imaging is used to acquire brightfield and fluorescent channel images across 5 fields per well. Cell identification and mean biomarker fluorescence intensities are calculated with image analysis software to determine the total cell counts for viability assessment and the biomarker expression frequency for each lineage-dependent assay. A typical experimental design tests a 10-point concentration series (1 nM - 200 uM) for 28 compounds in single technical replicate. Assay plate controls include non-differentiated pluripotent cells (baseline control), lineage-specific differentiated cells (differentiation control), and DMSO solvent exposed differentiated cells (solvent control). Experiments typically comprise a minimum of four experimental replicates (n=4).

SMILES	AC50	outcome
CS(=O)(=O)OCCCCOS(C)(=O)=O	100 µM (active)	
CC(C)(c1ccc(O)cc1)c1ccc(O)cc1		inactive
O=c1[nH]cc(F)c(=O)[nH]1	32 µM (active)	
O=C1CCC(N2C(=O)c3ccccc3C2=O)C(=O)N1 (configuration not stated)		inactive
O=C1NC(=O)C(c2ccccc2)(c2ccccc2)N1		inactive
CC1=C(/C=C/C(C)=C/C=C/C(C)=C\C(=O)O)C(C)(C)CCC1	183 µM (active)	
CC/C(=C(/CC)c1ccc(O)cc1)c1ccc(O)cc1		inactive
CCN(CC)CCNC(=O)c1c(C)[nH]c(/C=C2\C(=O)Nc3ccc(F)cc32)c1C	1.14 µM (active)	
O=C1NS(=O)(=O)c2ccccc21		inactive
CN(Cc1cnc2nc(N)nc(N)c2n1)c1ccc(C(=O)N[C@@H](CCC(=O)O)C(=O)O)cc1		inactive
CCCC(CCC)C(=O)O		inactive
CC1=C(/C=C/C(C)=C/C=C/C(C)=C/C(=O)O)C(C)(C)CCC1	171 µM (active)	
